# The campaign covered roughly 5,500 compounds. About 2,000 (36%) were called active. Not shown: some 18% with an inconclusive outcome. This is one part of the list. Values without a mark were called inactive. No stated cut-off is given here; in the data, active means normalized growth mostly below about 0.91 (no sharp cut-off); inconclusive means no clear call, values can overlap the other calls; inactive means mostly above about 0.92.
# Assay: chemical genetic growth profiling, strain panel (AID 1159580);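 further: tested at 20 µM; growth read once vehicle control cultures reached saturation at 30 °C; 1 = growth at the plate median or of vehicle wells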
# Conditions: S. cerevisiae deletion strains, growth OD
smiles,measurement,setting,value
NC(=O)c1cc[n+](CC2=C(C(=O)O)N3C(=O)[C@@H](NC(=O)[C@@H](c4ccccc4)S(=O)(=O)[O-])[C@H]3SC2)cc1,normalized growth,"locus YAL040C, strain CLN3, stronger effect = lower value",0.993
same,normalized growth,"locus YCL061C, strain MRC1 (second series), stronger effect = lower value",0.999
same,normalized growth,"locus YER002W, strain NOP16, stronger effect = lower value",0.995
same,normalized growth,"locus YNL128W, strain TEP1, stronger effect = lower value",1
same,normalized growth,"locus YNL175C, strain NOP13, stronger effect = lower value",1
same,normalized growth,"locus YNL197C, strain WHI3, stronger effect = lower value",0.983
same,normalized growth,"locus YNL224C, strain SQS1, stronger effect = lower value",1
same,normalized growth,"locus YOR083W, strain WHI5 (second series), stronger effect = lower value",1.07
same,normalized growth,"locus YPL055C, strain LGE1, stronger effect = lower value",0.988
Nc1ccc(Sc2ccccc2)nc1Sc1ccccc1,normalized growth,"locus YAR019C, strain CDC15, stronger effect = lower value",0.947
same,normalized growth,"locus YBL105C, strain PKC1, stronger effect = lower value",0.961
same,normalized growth,"locus YBR135W, strain CKS1, stronger effect = lower value",0.957
same,normalized growth,"locus YBR136W, strain MEC1, stronger effect = lower value",0.957
same,normalized growth,"locus YBR160W, strain CDC28, stronger effect = lower value",0.95
same,normalized growth,"locus YDL017W, strain CDC7, stronger effect = lower value",0.967
same,normalized growth,"locus YDL028C, strain MPS1, stronger effect = lower value",0.942
same,normalized growth,"locus YDL101C, strain DUN1, stronger effect = lower value",0.963
same,normalized growth,"locus YDL108W, strain KIN28, stronger effect = lower value",0.958
same,normalized growth,"locus YDL132W, strain cdc53, stronger effect = lower value",0.958
same,normalized growth,"locus YDL214C, strain PRR2, stronger effect = lower value",0.927
same,normalized growth,"locus YDR052C, strain DBF4, stronger effect = lower value",0.976
same,normalized growth,"locus YDR054C, strain cdc34, stronger effect = lower value",0.947
same,normalized growth,"locus YDR226W, strain ADK1, stronger effect = lower value",0.957
same,normalized growth,"locus YDR477W, strain SNF1, stronger effect = lower value",0.901
same,normalized growth,"locus YER123W, strain YCK3, stronger effect = lower value",0.918
same,normalized growth,"locus YER133W, strain GLC7, stronger effect = lower value",0.927
same,normalized growth,"locus YFL009W, strain cdc4, stronger effect = lower value",0.938
same,normalized growth,"locus YFL029C, strain CAK1, stronger effect = lower value",0.935
same,normalized growth,"locus YFR003C, strain YPI1, stronger effect = lower value",0.961
same,normalized growth,"locus YFR019W, strain FAB1, stronger effect = lower value",0.984
same,normalized growth,"locus YFR028C, strain CDC14, stronger effect = lower value",0.94
same,normalized growth,"locus YGR040W, strain KSS1, stronger effect = lower value",0.909
same,normalized growth,"locus YGR052W, strain FMP48, stronger effect = lower value",0.956
same,normalized growth,"locus YGR092W, strain DBF2, stronger effect = lower value",0.875
same,normalized growth,"locus YHR030C, strain SLT2, stronger effect = lower value",0.697 (active)
same,normalized growth,"locus YHR079C, strain IRE1, stronger effect = lower value",0.893
same,normalized growth,"locus YHR082C, strain KSP1, stronger effect = lower value",0.948
same,normalized growth,"locus YHR205W, strain SCH9, stronger effect = lower value",0.878
same,normalized growth,"locus YIL147C, strain SLN1, stronger effect = lower value",0.962
same,normalized growth,"locus YJL095W, strain BCK1, stronger effect = lower value",0.859
same,normalized growth,"locus YJL128C, strain PBS2, stronger effect = lower value",0.886
same,normalized growth,"locus YJL157C, strain FAR1, stronger effect = lower value",0.935
same,normalized growth,"locus YJR016C, strain ILV3, stronger effect = lower value",0.965
same,normalized growth,"locus YJR066W, strain TOR1 (second series), stronger effect = lower value",0.896
same,normalized growth,"locus YJR066W, strain TOR1, stronger effect = lower value",0.851
same,normalized growth,"locus YKL048C, strain ELM1, stronger effect = lower value",0.969
same,normalized growth,"locus YKL067W, strain YNK1, stronger effect = lower value",0.908
same,normalized growth,"locus YKL101W, strain HSL1, stronger effect = lower value",0.913
same,normalized growth,"locus YKL193C, strain SDS22, stronger effect = lower value",0.955
same,normalized growth,"locus YKL203C, strain TOR2, stronger effect = lower value",1.01
same,normalized growth,"locus YLR113W, strain HOG1, stronger effect = lower value",0.757 (active)
same,normalized growth,"locus YLR133W, strain CKI1, stronger effect = lower value",0.945
same,normalized growth,"locus YLR403W, strain SFP1, stronger effect = lower value",0.922
same,normalized growth,"locus YML070W, strain DAK1, stronger effect = lower value",0.915
same,normalized growth,"locus YMR001C, strain CDC5, stronger effect = lower value",0.956
same,normalized growth,"locus YMR205C, strain PFK2 (second series), stronger effect = lower value",0.938
same,normalized growth,"locus YMR277W, strain FCP1, stronger effect = lower value",0.938
same,normalized growth,"locus YNL006W, strain LST8, stronger effect = lower value",0.958
same,normalized growth,"locus YNL020C, strain ARK1, stronger effect = lower value",0.938
same,normalized growth,"locus YNL161W, strain CBK1, stronger effect = lower value",0.968
same,normalized growth,"locus YNL183C, strain NPR1, stronger effect = lower value",0.956
same,normalized growth,"locus YNL207W, strain RIO2, stronger effect = lower value",0.951
same,normalized growth,"locus YNL222W, strain SSU72, stronger effect = lower value",0.951
same,normalized growth,"locus YNL307C, strain MCK1 (second series), stronger effect = lower value",0.915
same,normalized growth,"locus YOL078W, strain AVO1, stronger effect = lower value",0.956
same,normalized growth,"locus YOL136C, strain PFK27, stronger effect = lower value",0.921
same,normalized growth,"locus YOR061W, strain CKA2, stronger effect = lower value",0.919
same,normalized growth,"locus YOR119C, strain RIO1, stronger effect = lower value",0.935
same,normalized growth,"locus YOR231W, strain MKK1, stronger effect = lower value",0.883
same,normalized growth,"locus YOR329C, strain SCD5, stronger effect = lower value",0.962
same,normalized growth,"locus YPL031C, strain PHO85, stronger effect = lower value",0.906
same,normalized growth,"locus YPL153C, strain RAD53, stronger effect = lower value",0.906
same,normalized growth,"locus YPL204W, strain HRR25, stronger effect = lower value",0.903
same,normalized growth,"locus YPL209C, strain IPL1, stronger effect = lower value",0.959
same,normalized growth,"locus YPL256C, strain CLN2, stronger effect = lower value",0.85 (active)
same,normalized growth,"locus YPR025C, strain CCL1, stronger effect = lower value",0.956
same,normalized growth,"locus YPR106W, strain ISR1, stronger effect = lower value",0.957
same,normalized growth,"locus YPR111W, strain DBF20, stronger effect = lower value",0.926
same,normalized growth,"strain NNK1, stronger effect = lower value",0.954
same,normalized growth,"strain TSCII, stronger effect = lower value",0.945

# From PubChem BioAssay AID1159580 (chemical genetic matrix, 2015)
